Z-score data for 35 compounds are collected here from PubChem BioAssay.
Note: test concentration not given here.

The first assay in a line: basal RPMI8226 viability, no added stimulus, profiling panel, cell-based, calcein-AM fluorescence, 48 h, PK04 Diversity Set (AID 1166).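 Note: cells grown under basal conditions without added stimulus.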 To be noted: RPMI8226 myeloma viability, higher = more signal.
With `COC(=O)[C@@]1(Cc2ccc(F)cc2)[C@H]2c3cc(C(=O)N4CCCC4)n(Cc4ccc(Cl)c(C(F)(F)F)c4)c3C[C@H]2CN1C(=O)c1ccccc1`, the z-score is -2.4.

In the case of `COCCCNC(=O)[C@@]1(Cc2ccccc2I)c2ccccc2C(=O)N(Cc2ccccc2)[C@H]1c1ccc(CO)cc1`, the z-score was -1.25.

On to `CC(=O)NCCCC[C@@H]1NC(=O)[C@@H]2C[C@H](C(=O)NCc3ccc(F)cc3)[C@H](c3ccc(O)cc3)N2C1=O`, for which the z-score was -0.556.

`CCOC(=O)C1=CC[C@@H](c2cccc(Cl)c2)N(S(=O)(=O)c2ccc(C)cc2)[C@H]1c1ccc(C#N)cc1`: the z-score is -0.704.

For `CCCNC(=O)[C@@]1(C)c2ccccc2C(=O)N(Cc2cc(C(F)(F)F)cc(C(F)(F)F)c2)[C@H]1c1ccc(CO)cc1`, the z-score is -1.23.

With `COC(=O)c1c2oc(c1C(=O)OC)C(=O)N[C@H](Cc1ccccc1)Cn1nncc1C1(CCCCC1)NC(=O)N[C@H](CO)CC2`, the z-score is 0.358.

`CN(C)CCCC[C@@H]1NC(=O)[C@@H]2C[C@H](C(=O)NCc3ccc(F)cc3)[C@H](c3cccc(OCCO)c3)N2C1=O`: the z-score was 1.02.

As for `COc1ccc([Si](C)(C)[C@@H]2[C@@H](CCn3cc([C@H](O)c4ccccc4)nn3)O[C@]3(C(=O)N(C)c4ccccc43)[C@H]2C)cc1`, the z-score is -3.85.

A further assay can be described thus: basal HepG2 mitochondrial membrane potential changes, profiling panel, cell-based, JC-1 fluorescence, 24 h, 100 nL compound (AID 1167). To be noted: higher = more signal.
Regarding `COc1ccc(C#Cc2ccc3c(c2)[C@]2(C(=O)N3)[C@H](C(=O)N3CCN(c4ncccn4)CC3)[C@H]3C(=O)O[C@H](c4ccccc4)[C@H](c4ccccc4)N3[C@@H]2c2ccc(O)cc2)cc1`, the z-score is -1.11.

Regarding `CCCC[C@H]1C[C@@H]1[C@@H]1N(P(=O)(c2ccccc2)c2ccccc2)[C@](CO)(c2ccccc2)CC12CC2`, the z-score is -2.28.

For `O=C(N1CCCCC1)[C@]1(CCS(=O)(=O)c2ccccc2)N=C(c2ccc(OCCCO)cc2)O[C@@H]1c1ccccc1`, the z-score is -0.0371.

Regarding `OCCCc1cc[n+](Cc2cccc(OC(F)(F)F)c2)cc1`, the z-score turned out to be 1.14.

Turning to `COc1ccc([Si](C)(C)[C@H]2[C@H](CC(=O)N3CCC[C@H]3CO)O[C@@]3(C(=O)N(Cc4cccc(N5CCC5=O)c4)c4ccccc43)[C@@H]2C)cc1`, the z-score is 3.25.

In the case of `CCCNC(=O)[C@@]1(c2ccc([N+](=O)[O-])cc2)CC(=O)N(CC23CC4CC(CC(C4)C2)C3)[C@@H]1c1ccc(CO)cc1I`, the z-score came to 0.243.

With `CCCNC(=O)[C@@]1(C)c2ccccc2C(=O)N(Cc2cc(F)cc(C(F)(F)F)c2)[C@H]1c1ccc(CO)cc1`, the z-score stood at 2.08.

On to `C=C[C@H](C)[C@H](OC(=O)Nc1ccc(OC)cc1)c1ccc(O)c2ccccc12`, for which the z-score is -3.3.

In turn, `O=c1cccc(-c2ccccc2)o1` had a z-score of -1.05.

As to `CC1CC/C=C\[C@H]2OC34C=CCN(Cn5nnc6ccccc65)C(=O)[C@H]3N(CCCO)C(=O)[C@@H]4C2C(=O)O1` (stereo partly drawn), the z-score was -0.0699.

On to `COc1ccc(C#Cc2ccc3c(c2)[C@]2(C(=O)N3)[C@H](c3ccc(OCCO)cc3)N3[C@H](c4ccccc4)[C@H](c4ccccc4)OC(=O)[C@H]3[C@@H]2C(=O)Nc2nc3ccccc3s2)cc1`, for which the z-score was -2.95.

For the compound `C=C(C(=O)CC[C@H](OC(=O)c1cccnc1)c1ccccc1OCCO)C(C)C`, the z-score was -1.45.

As for `C=CC[C@@]1(C(=O)NCCN2CCOCC2)N=C(c2ccc(OCCCO)cc2)O[C@@H]1c1ccccc1CN=[N+]=[N-]`, the z-score stood at 1.86.

In turn, `C=CCOC(=O)[C@H]1[C@@H]2C(=O)O[C@@H](c3ccccc3)[C@@H](c3ccccc3)N2[C@@H](c2ccc(OCCOC(=O)[C@@H]3C[C@@H]4C(=O)NCC(=O)N4[C@@H]3c3ccc(O)cc3)cc2)[C@]12C(=O)Nc1ccc(I)cc12` had a z-score of -1.55.

Regarding `CCOC(=O)C[C@H]1[C@H](OC(=O)c2ccc(C(=O)c3ccccc3)cc2)[C@@H](NC(=O)c2ccc3ccccc3n2)c2cc(OCCCO)ccc2N1C(=O)c1ccc2ccccc2n1`, the z-score worked out at 1.24.

In turn, `C=CCC(OC(C)=O)[C@@H]1[C@@H](N(Cc2ccc(-c3cccc(C(F)(F)F)c3)o2)C(=O)Cc2ccc(OC)cc2)c2cc(OCCCO)ccc2N1C(=O)Cc1ccc(OC)cc1` (stereo partly drawn) showed a z-score of 2.08.

Regarding `C=CCC(OC(C)=O)[C@@H]1[C@@H](N(Cc2ccc(-c3ccccc3)cc2)C(=O)c2ccc(C)cc2)c2cc(OCCCO)ccc2N1C(=O)Cc1ccc(OC)cc1` (stereo partly drawn), the z-score came out at 4.08.

`C=C(COC)C(=O)CC[C@@H](OC(=O)c1ccccc1-c1ccccc1C(=O)O)c1ccc(CO)o1`: the z-score was -2.74.

`CN(C)CCCC[C@@H]1NC(=O)[C@@H]2C[C@H](C(=O)NCCCCCN)[C@H](c3ccc(O)cc3)N2C1=O` yielded a z-score of 1.25.

`CN(C)CCCN1C(=O)[C@@]2(c3ccc([N+](=O)[O-])cc3)CC(=O)N(C3CCCCC3)[C@@H]2c2ccc(CO)cc21` returned a z-score of 0.446.

Regarding `O=C1C2C=CC(C(O)c3cccc4ccccc34)N(n3cnnc3)C2C(=O)N1Cc1ccccc1` (stereo not drawn), the z-score was -1.23.

The compound `COCCCNC(=O)[C@]1(Cc2ccccc2N=[N+]=[N-])N=C(c2ccc(OCCCO)cc2)O[C@@H]1c1ccccc1CN=[N+]=[N-]` showed a z-score of 1.46.

Regarding `C=C(COC)C(=O)CC[C@H](OC(=O)c1cccnc1)c1ccccc1OCCO`, the z-score is -0.952.

For `CCOC(=O)N1C(c2ccc(OCCCO)cc2)=NC(C(=O)OC)N1C(=O)OCC` (stereo not drawn), the z-score was -0.231.

As to `C=CCOC(=O)[C@H]1[C@@H]2C(=O)O[C@@H](c3ccccc3)[C@@H](c3ccccc3)N2[C@@H](c2ccc(OCCOC(=O)[C@H]3C[C@H]4C(=O)N[C@@H](CCCC[N+](C)(C)C)C(=O)N4[C@H]3c3ccc(O)cc3)cc2)[C@]12C(=O)Nc1ccccc12`, the z-score is -1.12.

The compound `CC(C)N1C(=O)c2ccccc2[C@](C)(C(=O)NCCCN(C)C)[C@@H]1c1ccc(CO)cc1` came in with a z-score of 0.861.

Take `C=CCC(OC(C)=O)[C@@H]1[C@@H](N(Cc2ccc(-c3ccccc3)cc2)C(=O)c2ccc(C)cc2)c2cc(OCCCO)ccc2N1C(=O)c1ccc2ccccc2n1` (stereo partly drawn): the z-score came out at 3.31.

`COC(=O)[C@@]1(Cc2ccc(F)cc2)[C@H]2c3cc(C(=O)N4CCCC4)n(Cc4ccc(Cl)c(C(F)(F)F)c4)c3C[C@H]2CN1C(=O)c1ccccc1` showed a z-score of 1.09.

Take `COCCCNC(=O)[C@@]1(Cc2ccccc2I)c2ccccc2C(=O)N(Cc2ccccc2)[C@H]1c1ccc(CO)cc1`: the z-score came to 1.71.

The compound `CC(=O)NCCCC[C@@H]1NC(=O)[C@@H]2C[C@H](C(=O)NCc3ccc(F)cc3)[C@H](c3ccc(O)cc3)N2C1=O` gave a z-score of 1.28.

As to `CCOC(=O)C1=CC[C@@H](c2cccc(Cl)c2)N(S(=O)(=O)c2ccc(C)cc2)[C@H]1c1ccc(C#N)cc1`, the z-score turned out to be 1.38.

In turn, `CCCNC(=O)[C@@]1(C)c2ccccc2C(=O)N(Cc2cc(C(F)(F)F)cc(C(F)(F)F)c2)[C@H]1c1ccc(CO)cc1` yielded a z-score of 1.22.

`COC(=O)c1c2oc(c1C(=O)OC)C(=O)N[C@H](Cc1ccccc1)Cn1nncc1C1(CCCCC1)NC(=O)N[C@H](CO)CC2` had a z-score of 3.8.

In turn, `CN(C)CCCC[C@@H]1NC(=O)[C@@H]2C[C@H](C(=O)NCc3ccc(F)cc3)[C@H](c3cccc(OCCO)c3)N2C1=O` showed a z-score of 2.08.

In turn, `COc1ccc([Si](C)(C)[C@@H]2[C@@H](CCn3cc([C@H](O)c4ccccc4)nn3)O[C@]3(C(=O)N(C)c4ccccc43)[C@H]2C)cc1` came in with a z-score of 0.988.
